Tb PFK block: inhibitors of T. brucei phosphofructokinase; O15648; Potency, µM (series often up to 57.5 µM), actives largely listed as inhibitors; AID 485367; 330,000 tested, 0.17% active; T. brucei PFK, ADP-Glo luminescence; further: nearly all actives have a fitted effect of over 60% in size
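PFK 1.25 nM, F6P 0.5 mM, ATP 0.1 mM, 0.1 M TEA pH 8.0, 5 mM MgCl2, 0.01% Tween20, 0.1% BSA; 45 min RT. ADP-Glo readout. qHTS titration up to 57 uM; curves fitted, compounds curve-classed.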
VDR inhibitor: blocks the human vitamin D receptor | VDR-SRC2-3 peptide fluorescence polarization, 2 h | AID 504847 | Potency, µM, hits mostly inhibitors | 400,000 tested, 0.93% active | P11473
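Fluorescence polarization assay of small-molecule disruption of VDR binding to coregulator peptide SRC2-3. Compounds and controls pin-transferred, then read after 2 h incubation at ambient room temperature.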
PLK1 PBD block: blocks phosphopeptide binding to human PLK1 polo-box domain | Plk1 PBD binding of FITC phosphopeptide, fluorescence polarization | 360,000 tested, 2.8% active | P53350 | Potency, µM, usual class: inhibitors; further: series mostly up to about 57 µM; nearly all actives have a fitted effect of over 65% in size
Target sequence (P53350 whole entry, looked up, the tested form may be a part): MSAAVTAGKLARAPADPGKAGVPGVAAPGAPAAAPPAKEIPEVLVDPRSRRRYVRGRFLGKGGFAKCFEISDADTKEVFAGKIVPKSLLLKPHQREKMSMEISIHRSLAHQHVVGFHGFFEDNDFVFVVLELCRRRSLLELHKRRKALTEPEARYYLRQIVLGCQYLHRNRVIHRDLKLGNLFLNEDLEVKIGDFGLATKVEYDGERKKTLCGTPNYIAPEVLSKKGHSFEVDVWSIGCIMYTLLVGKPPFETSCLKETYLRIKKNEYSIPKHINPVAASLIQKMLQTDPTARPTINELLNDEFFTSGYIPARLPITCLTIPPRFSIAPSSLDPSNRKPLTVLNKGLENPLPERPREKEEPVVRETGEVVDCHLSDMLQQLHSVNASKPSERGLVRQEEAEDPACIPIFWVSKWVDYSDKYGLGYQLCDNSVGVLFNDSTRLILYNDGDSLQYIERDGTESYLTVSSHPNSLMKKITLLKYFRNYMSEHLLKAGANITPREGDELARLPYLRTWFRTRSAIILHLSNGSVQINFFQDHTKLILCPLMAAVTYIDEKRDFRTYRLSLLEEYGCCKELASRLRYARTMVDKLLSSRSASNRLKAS
BRCA1 expr up: BRCA1 expression activation; AID 624202; 380,000 tested, 1.1% active; Potency, µM (doses to about 46.1 µM), actives largely listed as activators; MCF7-BRCA1-FFLuc reporter, luminescence, 48 h; response scale: scaled: vehicle 0%, 10 µM genistein 100%; further: nearly all actives have a fitted effect of over 80% in size
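Luminescence from a BRCA1-driven firefly luciferase in MCF7 cells was read after 48 h compound exposure at 37 C. Data normalized against DMSO and a 10microM genistein activation control, then curve-fitted across the titration.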
Large screens that a line does not name were inactive. This is a sample that favours compounds with a hit; in the whole collection about 3.9% have one here. The call rests on the fitted dose curve; in most records, active means well fitted curve in the direction sought with a large enough effect; inconclusive means small, poorly fitted or top-dose-only effect, or another doubt; inactive means no such curve, though single readings can be large; an effect the other way counts as inactive or inconclusive.

Nc1nc2c(F)c(F)c(F)cc2s1	PLK1 PBD block 26.7µM
Cc1ccc(NC(=O)COC(=O)C2CC3C=CC2C3)cc1S(=O)(=O)N1CCCCC1 (centres undefined)	PLK1 PBD block 21µM
COc1cccc(NC(=O)c2nc(S(C)(=O)=O)ncc2Cl)c1	VDR inhibitor 20µM, PLK1 PBD block 23.8µM
O=S(=O)(Nc1nc2ccccc2nc1N1CCc2ccccc2C1)c1ccc(Cl)cc1	PLK1 PBD block 21µM
COc1ccc(C2C(=O)N(C3CCC(C)CC3)CC(=O)N2C2CCCCC2)cc1OC (centres undefined)	none (no result: Tb PFK block, PLK1 PBD block, BRCA1 expr up)
COc1ccc(/C=C/C(=O)N(C(C)C)C(C)C)cc1Br	none
CCc1nnc(SCC(=O)Nc2nc(C)c(C(=O)N(C)C)s2)n1CC	none
CC1(C)CCCN(C(=O)c2coc(=O)c(Br)c2)C1	PLK1 PBD block 10.6µM
Cc1ccc(S(=O)(=O)c2nc(S(C)(=O)=O)sc2N(C)Cc2ccccc2)cc1	none (no result: Tb PFK block, PLK1 PBD block, BRCA1 expr up)
CC1(OC(=O)C2CCCC2)C(=O)C=C2C=C(c3ccsc3)OC=C2C1=O (centres undefined)	VDR inhibitor inconclusive, PLK1 PBD block inconclusive
COC(=O)c1c(NC(=O)C(=O)N2CCCC2)sc2c1CC(C)(C)OC2	none
CCOC(=O)c1c(NC(=O)OC)sc2c1CCC2	none
N#Cc1c(SCC(=O)Nc2nc3ccccc3s2)sc2c(O)cc(=O)[nH]c12	PLK1 PBD block 24µM
O=C(Nc1ccc(Br)cc1F)c1ncoc1-c1ccco1	none (no result: Tb PFK block, PLK1 PBD block)
CCNc1ncc2nc(-c3cccs3)c(=O)n(CCc3ccccc3)c2n1	none (no result: Tb PFK block, PLK1 PBD block, BRCA1 expr up)
Nc1ccc(-c2nc3ncccc3o2)c(Cl)c1	BRCA1 expr up inconclusive
CN(C)c1ccc(/C=C/c2cc[n+](C)c3ccc4ccccc4c23)cc1	none (no result: Tb PFK block, VDR inhibitor, PLK1 PBD block)
C/C(=N\NC(=O)c1cc2ccccc2cc1O)c1cccs1	none
NS(=O)(=O)c1cccnc1Nc1ccc(Cl)c(Cl)c1	none
CCCCCCCCCCCCCCCC(=O)NC(C)C(=O)O (centres undefined)	none (no result: Tb PFK block, PLK1 PBD block, BRCA1 expr up)
Cn1c(=O)c(NCCc2ccccc2)c2c3c(cccc31)C(=O)c1ccccc1-2	VDR inhibitor inconclusive, PLK1 PBD block 3.77µM
Cc1ccc(C2(C(F)(F)F)NC(=O)N3N=C4CCCCCN4C3=C2C#N)cc1 (centres undefined)	none
C/C(=N\Nc1ncc(Cl)cc1Cl)c1ccc(OC(F)F)cc1	none
O=C(CN1C(=O)/C(=C/c2ccco2)SC1=S)Nc1ccc(C(=O)O)c(O)c1	PLK1 PBD block 13.4µM
CC(C)(C)c1cc(-c2csc(Nc3ccccc3)[n+]2Cc2ccc(C(=O)O)cc2)cc(C(C)(C)C)c1O	VDR inhibitor 79µM, PLK1 PBD block 21µM
COc1ccc(C2=CC3=C(Br)C(=O)C(C)(OC(=O)c4ccc(Cl)nc4)C(=O)C3=CO2)cc1 (centres undefined)	PLK1 PBD block 11.9µM
O=C(N/C(=C\c1ccc(-c2ccccc2)o1)C(=O)N1CCOCC1)c1ccccc1	PLK1 PBD block 27µM
COc1ccccc1C1=NC(c2ccc(F)cc2)N=C1C (centres undefined)	BRCA1 expr up 12.6µM
COc1cccc(CNC(=O)COC(=O)c2nn(C)c(=O)c3ccccc23)c1	none
CCOC(=O)C1=C(C(=O)OCC)c2ccc(OC)c(OC)c2C1	none (no result: Tb PFK block)
COc1cc(C=O)ccc1OCC(=O)Nc1ccc2c(c1)OCO2	none
Oc1c(Cl)cc(Cl)cc1/C=N/c1nc(-c2ccc(Cl)cc2)cs1	none
Fc1ccc(N2C(=S)SC(=Nc3ccccc3)C2=Nc2ccccc2)cc1	none (no result: Tb PFK block)
O=C(O)Cc1sc(Nc2ccccc2)nc1-c1ccc(Cl)cc1	PLK1 PBD block 21µM, BRCA1 expr up inconclusive
O=C(CCn1c2c(c3ccccc31)CCCC2)NNC(=O)c1ccc(Cl)c([N+](=O)[O-])c1	VDR inhibitor inconclusive, PLK1 PBD block 30µM
O=C(CSc1ccc(Br)cc1)NC1CCS(=O)(=O)C1 (centres undefined)	VDR inhibitor inconclusive, PLK1 PBD block 16.8µM
COc1ccc(N2CCN(C(c3ccc(C)cc3)c3nnnn3C(C)(C)C)CC2)cc1 (centres undefined)	none (no result: Tb PFK block, PLK1 PBD block)
COc1cc(C(=S)N2CCCC2)ccc1OS(=O)(=O)c1ccc(NC(C)=O)cc1	none
CCOc1ccc(NC(=O)CN(C)C(=O)C(C)Oc2ccc(Cl)cc2)cc1OCC (centres undefined)	none (no result: Tb PFK block)
OC(c1cccc(Cl)c1)c1nc(-c2ccc(Cl)cc2)cs1 (centres undefined)	none (no result: Tb PFK block, VDR inhibitor)
O=C(NCc1ccc(F)cc1)c1ccc2c(Cl)c3c(nc2c1)CCCC3	none (no result: Tb PFK block, PLK1 PBD block, BRCA1 expr up)
CN1CCc2c(sc(/N=C/c3cccs3)c2C(N)=O)C1	VDR inhibitor 31.6µM
O=C(CCc1ccc(S(=O)(=O)N2CCOCC2)cc1)N/N=C/c1ccc(O)c(O)c1O	PLK1 PBD block 11µM
O=S(=O)(/N=C(/Nc1cccnc1Cl)c1ccccc1)c1ccccc1	none
c1csc(-c2ccc3ccccc3n2)c1	BRCA1 expr up 7.08µM
N#CC1=C(N)Oc2n[nH]c(-c3cccs3)c2C1c1ccccc1C(=O)O (centres undefined)	none
COc1ccc(C)cc1NC(=O)C(=O)NCCc1sc(-c2ccc(Cl)cc2)nc1C	none (no result: Tb PFK block, PLK1 PBD block, BRCA1 expr up)
CC(=O)c1cc(NC(=O)c2ccc(C)cc2)c(=O)oc1/C=C/N(C)C	none
O=[N+]([O-])c1ccccc1S(=O)(=O)N1CCCCC1	PLK1 PBD block 26.7µM
COCCCN1C(=O)C(CC(=O)NCCCCc2ccccc2)CC(C(=O)N2CCOCC2)=C1C (centres undefined)	none (no result: Tb PFK block, VDR inhibitor)
O=C(N/N=C/c1ccc(O)cc1O)C(=O)N/N=C/c1ccc(O)cc1O	VDR inhibitor inconclusive, PLK1 PBD block 12µM
O=C(CSc1ccc(Br)cc1)Nc1cccc(S(=O)(=O)N2CCOCC2)c1	VDR inhibitor inconclusive, PLK1 PBD block 5.97µM
CC(Sc1nnc(-c2cccnc2)n1N)C(=O)NCCC1=CCCCC1 (centres undefined)	none
NC(c1ccc(F)c(F)c1)c1nc(-c2cc(F)cc(F)c2)cs1 (centres undefined)	none (no result: Tb PFK block, VDR inhibitor)
CC(=O)Nc1ccc(NC(=O)c2nc(S(=O)(=O)Cc3cccc(C)c3)ncc2Cl)cc1	VDR inhibitor inconclusive, PLK1 PBD block 13.4µM
C[C@@H]1COc2cccc(N3CCC[C@H]3CO)c2S(=O)(=O)N1	none (no result: Tb PFK block, VDR inhibitor)
CC(C)CN1C(=O)CN(S(C)(=O)=O)CC1(C)C(=O)Nc1ccc2c(c1)OCCO2 (centres undefined)	none (no result: Tb PFK block, VDR inhibitor, BRCA1 expr up)
COC(=O)C1[C@H]2C(=O)N(Cc3cccs3)C[C@]23C=C[C@H]1O3 (some centres undefined)	none
O=C(CCCc1ccccc1)Nc1cccc([N+](=O)[O-])c1	BRCA1 expr up 13µM
COc1ccccc1N(C(=O)CCl)c1cn(C(C)=O)c2ccccc12	none
Cc1ccc(CCNC(=O)c2oc(=O)c3ccccc3c2-c2ccc(C)cc2)cc1	none (no result: Tb PFK block, PLK1 PBD block)
CCCC(=O)Nc1sc2c(c1C(=O)OCC)CC(C)(C)OC2	none
Cn1c(=O)c(C(=O)CN2CCc3ccccc32)c(N)n(Cc2ccccc2)c1=O	VDR inhibitor inconclusive, PLK1 PBD block 30µM
CCCCCn1c(NC(=O)c2ccco2)c(S(=O)(=O)c2ccc(C)cc2)c2nc3ccccc3nc21	VDR inhibitor inconclusive, PLK1 PBD block 21µM
COc1ccccc1NC(=O)CCc1nc2ccccc2s1	VDR inhibitor inconclusive, PLK1 PBD block 21µM
CCOC(=O)c1cnc(SCc2ccc(C)cc2)nc1N	BRCA1 expr up 7.1µM
CC(=O)c1cccc(Nc2ccc(-c3ccccc3F)nn2)c1	BRCA1 expr up 11.2µM
CCCOc1ccc(Oc2nc(NC)nc(N3CCOCC3)n2)nn1	none (no result: Tb PFK block, PLK1 PBD block, BRCA1 expr up)

Source: PubChem BioAssay
